Test [1] in a line: qHTS profiling of the MIPE4 collection as inhibitors of Plasmodium falciparum (3D7) proliferation (AID 743344; call rule not given here;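 further: scaled between DMSO vehicle wells and 0.29 µM artemisinin as full inhibition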). Particulars: P. falciparum 3D7 in erythrocytes, SYBR Green DNA fluorescence, 72 h. An outline of the steps: (§1)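 Erythrocytes infected with P. falciparum (0.3% parasitemia, 2.5% hematocrit) incubated with compounds 72 h at 37 C, 5% CO2. Lysis with saponin/Triton buffer containing SYBR Green I, overnight at room temperature in the dark; DNA fluorescence (485/535 nm) normalised to 0.29 uM artemisinin and DMSO.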
On the technique in general: In qHTS, concentration-response curves come from the screen itself.

The nature of test [2]: qHTS profiling of the MIPE4 collection as inhibitors of Plasmodium falciparum (DD2) proliferation (AID 743345; call rule not given here). Conditions: P. falciparum Dd2 in erythrocytes, SYBR Green DNA, 72 h. The procedure, abridged: as §1
Test [3] is described as follows: qHTS profiling of the MIPE4 collection as inhibitors of Plasmodium falciparum (DD2) proliferation (Rep 2) (AID 743346; call rule not given here). Particulars: P. falciparum Dd2 in erythrocytes, SYBR Green DNA, 72 h. An outline of the steps:
as §1

The nature of test [4]: qHTS profiling of the MIPE4 collection as inhibitors of Plasmodium falciparum (HB3) proliferation (AID 743347; call rule not given here;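 further: plate controls were DMSO vehicle wells for no effect and artemisinin wells for full effect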). Conditions: P. falciparum HB3 in erythrocytes, SYBR Green DNA, 72 h. The procedure, abridged: as §1
Test [5] is described as follows: High-throughput drug toxicity screening in the BPDCN cell line Gen2.2 (AID 1224824; call rule not given here;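 further: cells exposed to compounds for 48 h before reading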). Particulars: Gen2.2 BPDCN cells; at 45.8 µM (top of the series) unless noted. An outline of the steps:
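Gen2.2 cells (500/well) in phenol red-free RPMI with 10% FBS were exposed to compounds for 48 h at 37 °C, 5% CO2. Viability was read by CellTiter-Glo luminescence and normalized to DMSO (100%) and 9.2 uM bortezomib (0%).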

Test [6] is described as follows: qHTS assay for measurement of the activity of small molecule inhibitors on Zika virus induced Caspase-3 activity in human iPSC derived neural progenitor cells (hNPCs) (AID 1224857). Further: % of control where 0% means no effect; nearly all actives have a fitted effect of over 65% in size. The procedure, abridged: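 Values are percent inhibition of virus-induced caspase-3/7 signal, scaled between uninfected cells and ZIKV-infected cells. Infection used 2 FFU/cell for 6 h after 1 h compound exposure.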

A short description of test [7]: qHTS assay for measurement of the activity of small molecule inhibitors on Zika virus induced Caspase-3 activity in human astrocytoma cells (AID 1224859).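 Further: plate controls were ZIKV-infected untreated cells for no effect and uninfected cells for full effect.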 The procedure, abridged: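 Compound added 1 h pre-infection; ZIKV 2 FFU/cell on SNB-19 cells, 6 h, 37 C/5% CO2. Caspase-Glo 3/7 luminescence; values as % inhibition of ZIKV-induced caspase activity.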
Test [8] can be described thus: qHTS Screen of the MIPE 4.0 Collection Against Ewings Sarcoma (RDES) (AID 1259252). Further: nearly all actives have a fitted effect of over 35% in size. Further: potency means the concentration at half of the fitted maximal effect. An outline of the steps: (§2)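 Here, cells in 5% FBS RPMI were exposed for two days (48 h) to compound dilutions added four hours after plating. ATP-based CellTiter-Glo luminescence measured viability, normalized to vehicle and no-cell blanks.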
Test [9] is described as follows: qHTS Screen of the MIPE 4.0 Collection Against Ewings Sarcoma (TC71) (AID 1259253). Further: nearly all actives have a fitted effect of over 40% in size. Further: potency means the concentration at half of the fitted maximal effect. An outline of the steps:
as §2

Test [10] is described as follows: qHTS profiling for inhibitors of Plasmodium falciparum (HB3) proliferation (AID 743324).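 Further: 100% = DMSO vehicle wells and 0% = artemisinin-treated control wells.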 Particulars: Plasmodium falciparum HB3 blood-stage proliferation; at 28.7 µM (top of the series) unless noted. The procedure, abridged:
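P. falciparum HB3 grown in erythrocytes (0.3% parasitemia, 2.5% hematocrit final) with compound for 72 h at 37 C, 5% CO2. Parasite DNA detected by SYBR Green after saponin/triton lysis overnight; normalized to 0.29 uM artemisinin and DMSO.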

The nature of test [11]: qHTS Screen of the MIPE 4.0 Collection Against Ewings Sarcoma (TC32) (AID 1259256). Further: nearly all actives have a fitted effect of over 45% in size. Further: potency means the concentration at half of the fitted maximal effect. The procedure, abridged:
as §2

The nature of test [12]: High-throughput drug toxicity screening in the BPDCN cell line Cal-1 (AID 1224825; call rule not given here). Particulars: Cal-1 BPDCN cell viability, qHTS; at 45.8 µM (top of the series) unless noted. The procedure, abridged: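 Exponentially growing Cal-1 cells, 500 per well in phenol red-free RPMI with 10% FBS, were exposed to compounds for 48 h at 37 °C, 5% CO2. Viability was read by CellTiter-Glo luminescence and normalised to DMSO (100%) and 9.2 uM bortezomib (0%).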

Test [13] can be described thus: qHTS Screen of the MIPE 4.0 Collection Against Ewings Sarcoma (EW8) (AID 1259255). Further: nearly all actives have a fitted effect of over 35% in size. Further: potency means the concentration at half of the fitted maximal effect.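 On viability: 100% = DMSO-treated cells and 0% = medium-only wells without cells.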 The procedure, abridged:
as §2

A short description of test [14]: qHTS assay to identify small molecule inhibitors of chordoma cells - UCH-1 (AID 1259355). Further: on the % scale 0 is the no-effect control and ±100 the full control effect; nearly all actives have a fitted effect of over 55% in size. The procedure, abridged:
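Luminescent ATP read-out (CellTiter-Glo, 30min at room temperature) measured viability of UCH-1 cells exposed for 48hr to test drugs at 15 concentrations, co-dosed with a five-agent combination of auranofin, camptothecin, doxorubicin, rubitecan and topotecan.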

Setting [15] is: at 28.5 µM unless noted.

Records with an inconclusive call do not appear. Active and inactive are the calls of the source. Unless noted, the call rests on the fitted dose curve; in most records, active means well fitted curve in the direction sought with a large enough effect; inconclusive means small, poorly fitted or top-dose-only effect, or another doubt; inactive means no such curve, though single readings can be large; an effect the other way counts as inactive or inconclusive.

With `COc1ccc(-c2ccc3ncc4c(c3c2)n(-c2ccc(N3CCNCC3)c(C(F)(F)F)c2)c(=O)n4C)cn1`, the parasite growth, % of DMSO control in test [1] (setting [15]) is 7.25%. Also, in [2] (setting [15]), the parasite growth remaining, % of DMSO control (lower = more inhibition) is 6.37%. Besides, in test [3] (setting [15]), the parasite growth, % of control (lower = inhibition) worked out at 9.13%. Further, the growth, % of control in [4] (setting [15]) worked out at 3.39%. In addition, the cell viability, % of control (lower = more cytotoxic) in test [5] was 0.968%. For the same molecule, the Potency result in test [6] and in test [7] was “inactive” each time. For the same molecule, the Potency was 0.0469 µM (active) in [8] and 0.0059 µM (active) in [9].

On to `Clc1ccc(COC(Cn2ccnc2)c2ccc(Cl)cc2Cl)c(Cl)c1` (stereo not given), for which, in [10], the remaining proliferation (% of control), lower = more inhibition was -0.548%. For the same molecule, the parasite growth, % of DMSO control in [1] (at 9.64 µM (top of the series)) amounted to 4.92%; in test [1] (at 28.5 µM) it was 5.47%. Further, the parasite growth remaining, % of DMSO control (lower = more inhibition) in [2] (at 9.64 µM (top of the series)) was determined as 11.2%; in test [2] (at 28.5 µM) it was 6.56%. For the same molecule, the values for the parasite growth, % of control (lower = inhibition) in [3] (at 9.64 µM (top of the series)) and in [3] (at 28.5 µM) were 19.2% and 12.3%, respectively. Further, the figures for the growth, % of control in test [4] (at 9.64 µM (top of the series)) and in [4] (at 28.5 µM) were 8.03% and 5.5%, respectively. For the same molecule, in [5], the cell viability, % of control (lower = more cytotoxic) was found to be 90.5%. Also, the Potency entry in test [6] and in [7] was “inactive” in each case. Besides, the values for the Potency in test [8] and in test [11] were 26.4 µM (active) and 18.7 µM (active), respectively.

On to `COc1ccc(-c2nc3ccc(C4=NNC(=O)CC4C)cc3[nH]2)cc1` (stereo not given), for which, in test [12], the viability (% of control) came to 107%. Further, the Potency result in test [6], in [7], in test [8], in test [9] and in [13] was “inactive” throughout.

On to `COc1cc2c(cc1OC)[C@@H]1Cc3ccc(OC)c(OC)c3CN1CC2`, for which the parasite growth, % of DMSO control in [1] (setting [15]) amounted to 25.7%. Moreover, the parasite growth remaining, % of DMSO control (lower = more inhibition) in test [2] (setting [15]) was found to be 36.6%. This molecule came in with a parasite growth, % of control (lower = inhibition) in test [3] (setting [15]) of 26.7%. For the same molecule, the growth, % of control in test [4] (setting [15]) worked out at 11.1%. In addition, in test [5], the cell viability, % of control (lower = more cytotoxic) was 132%. The Potency result in test [6] and in test [7] was “inactive” each time. For the same molecule, in test [8], the Potency was 7.43 µM (active).

Turning to `CC1(C)C(N(O)C(=O)Nc2ccc(Cl)cc2)N(c2ccc(Cl)cc2)C(=O)N1CC(=O)NN=CC=Cc1ccc([N+](=O)[O-])o1` (stereo not given), in test [1] (setting [15]), the parasite growth, % of DMSO control came out at 5.05%. This molecule also came in with a parasite growth remaining, % of DMSO control (lower = more inhibition) in [2] (setting [15]) of 9.75%. The parasite growth, % of control (lower = inhibition) in [3] (setting [15]) stood at 18.3%. The growth, % of control in test [4] (setting [15]) was found to be 7.55%. Also, the viability (% of control) in test [12] is 2.85%. For the same molecule, the Potency entry in test [6] and in test [7] was “inactive” each time. In addition, the Potency in [8] is 26.4 µM (active); in [9] it was 18.7 µM (active); in test [13], 14.8 µM (active); in test [11] it was 18.7 µM (active).

With `COc1ccnc(CS(=O)c2nc3ccc(OC(F)F)cc3[nH]2)c1OC` (stereo not given), the parasite growth remaining, % of DMSO control (lower = more inhibition) in test [2] (setting [15]) was determined as 95.8%. This molecule also gave a parasite growth, % of control (lower = inhibition) in test [3] (setting [15]) of 99%. In test [4] (setting [15]), the growth, % of control turned out to be 91%. For the same molecule, the cell viability, % of control (lower = more cytotoxic) in test [5] stood at 282%. For the same molecule, the Potency result in [6], in [7], in test [9], in [13] and in test [11] was “inactive” each time. In test [14], the molecule was called inactive.

With `COc1ccc(Cn2ccc3ccc(C(=O)NO)cc32)cc1`, the parasite growth, % of DMSO control in test [1] (setting [15]) worked out at 4.8%. In test [2] (setting [15]), the parasite growth remaining, % of DMSO control (lower = more inhibition) turned out to be 13.4%. Further, in [3] (setting [15]), the parasite growth, % of control (lower = inhibition) amounted to 8.17%. For the same molecule, in [4] (setting [15]), the growth, % of control is 3.68%. The viability (% of control) in test [12] was determined as 19.7%. For the same molecule, the Potency entry in [6] and in [7] was “inactive” in each case. Moreover, the Potency in test [13] is 14.8 µM (active).

With `CN(C)c1ccccc1CN1CCCN(Cc2ccccc2N(C)C)C1c1ccncc1`, in test [1] (setting [15]), the parasite growth, % of DMSO control was determined as 17.2%. The same molecule yielded a parasite growth remaining, % of DMSO control (lower = more inhibition) in test [2] (setting [15]) of 9.84%. The parasite growth, % of control (lower = inhibition) in test [3] (setting [15]) stood at 11.1%. The growth, % of control in test [4] (setting [15]) was 12.9%. For the same molecule, the viability (% of control) in test [12] amounted to 29.7%. Further, the Potency result in test [6] and in test [7] was “inactive” in each case. In addition, the Potency was 20.9 µM (active) in test [8] and 18.7 µM (active) in test [13].

On to `CC(=O)O[C@]1(C(C)=O)CC[C@H]2[C@@H]3C=C(Cl)C4=CC(=O)[C@@H]5C[C@H]5[C@]4(C)[C@@H]3CC[C@@]21C`, for which the parasite growth, % of DMSO control in [1] (setting [15]) is 21.6%. Moreover, the parasite growth remaining, % of DMSO control (lower = more inhibition) in [2] (setting [15]) was determined as 22.5%. This molecule returned a parasite growth, % of control (lower = inhibition) in test [3] (setting [15]) of 18.7%. In [4] (setting [15]), this molecule yielded a growth, % of control of 20.1%. Also, the viability (% of control) in [12] stood at 18%. Further, the Potency result in [6] and in [7] was “inactive” in each case. Besides, the Potency is 9.35 µM (active) in test [8], 13.2 µM (active) in [9] and 16.6 µM (active) in [11].

These data come from PubChem BioAssay (NCATS).
